The supplement of paper PMC10849652
About 7,900 targets were measured; listed, in parts, are those with a hit and a random draw of the rest. About 0.6% of all pairs of compound and target were hits. Unmarked numbers belong to inactive results.

What was measured:
Assay in all cases: log2 fold change, soluble protein after heating vs DMSO (PISA); higher = thermal stabilisation; K562 cells, 10 uM, 30 min; active = over 0.2 and 3.5 SD of the protein, either way, in both replicates (recomputed)
erlotinib = compound: C#Cc1cccc(Nc2ncnc3cc(OCCOC)c(OCCOC)cc23)c1 [erlotinib]
Method in brief: (§1)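 K562 cells at 2×10^6 cells/mL were treated for 30 min with 10 μM compound, and aliquots were heated for 3 min over 48°C-58°C before pooling. Extraction used PBS with 0.5% NP-40 at 4°C, and soluble protein was the supernatant after 21,000xg for 90 min, measured by TMTpro 16plex LC-MS/MS with channel sums equalised. Thermal stability values, relative to control samples and from duplicates, are log2 fold changes.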

[1] = compound: C/C(=N\NC(=O)C1=CC(=CC=C1)S(=O)(=O)N2CCOCC2)/C3=C(C=CC(=C3)Cl)O
Method in brief: as §1

[2] = compound: C1=CC(=C(C=C1Cl)C2=NC3=NC=CN=C3C(=N2)NC4=CC=NC=C4)F
Method in brief: as §1

[3] = compound: C1=CC(=CC=C1C2=NC3=C(N2)C=C(C=C3)C(=O)N)OC4=CC=C(C=C4)Cl
Method in brief: as §1

[4] = compound: C1=CC2=C(C=CC(=C2)/C=C\3/C(=O)NC(=NCC4=CC=CS4)S3)N=C1
Method in brief: as §1

[5] = compound: C1=CC2=NC=CN=C2C=C1/C=C/3\C(=O)NC(=O)S3
Method in brief: as §1

[6] = compound: C1=CC=C(C=C1)C2=NC(=C(N2)C3=CC=NC=C3)C4=CC(=C(C=C4)Cl)O
Method in brief: as §1

[7] = compound: C1=CC=C2C(=C1)C3=NNC4=CC=CC(=C43)C2=O
Method in brief: as §1

[8] = compound: C1CCN(C1)C(=O)NC2=CC=CC(=C2)NC3=NC=C(C(=N3)NCCC4=CN=CN4)Br
Method in brief: as §1

[9] = compound: C1CN(CCC1(CC2=CC=C(C=C2)Cl)N)C3=NC=NC4=C3C=CN4
Method in brief: as §1

IRAK-1-4 Inhibitor I = compound: C1COCCN1CCN2C3=CC=CC=C3N=C2NC(=O)C4=CC(=CC=C4)[N+](=O)[O-] [IRAK-1-4 Inhibitor I]
Method in brief: as §1

ibrutinib = compound: C=CC(=O)N1CCC[C@@H](n2nc(-c3ccc(Oc4ccccc4)cc3)c3c(N)ncnc32)C1 [ibrutinib]
Method in brief: as §1

[10] = compound: CC(=O)c1cnc2ccc(-c3cc(Cl)c(O)c(Cl)c3)nc2c1N[C@H]1CC[C@H](CN(C)C)CC1
Method in brief: as §1

ralimetinib = compound: CC(C)(C)Cn1c(N)nc2ccc(-c3[nH]c(C(C)(C)C)nc3-c3ccc(F)cc3)nc21 [ralimetinib]
Method in brief: as §1

[11] = compound: CC(C)(O)CC(=O)NCCn1ccc2ncnc(Nc3ccc(Oc4cccc(C(F)(F)F)c4)c(Cl)c3)c21
Method in brief: as §1

[12] = compound: CC(C)C1=C2N=C(C=C(N2N=C1)NCC3=CC=CC=C3)NCCCCCCN
Method in brief: as §1

[13] = compound: CC(C)C[C@@H](C=O)NC(=O)[C@H](CC(C)C)NC(=O)[C@H](CC(C)C)NC(=O)OCc1ccccc1
Method in brief: as §1

pinometostat = compound: CC(C)N(C[C@H]1O[C@@H](n2cnc3c(N)ncnc32)[C@H](O)[C@@H]1O)[C@H]1C[C@@H](CCc2nc3cc(C(C)(C)C)ccc3[nH]2)C1 [pinometostat]
Method in brief: as §1

[14] = compound: CC1=C(C(CC(=O)N1)C2=CC=C(C=C2)C(F)(F)F)C(=O)NC3=C(C=C4C(=C3)C=NN4)F
Method in brief: as §1

[15] = compound: CC1=C(C2=C(C=C1)C(=O)C3=CC=CC=C3N2CCCN)C
Method in brief: as §1

Sequence of UniProt Q96QD8 (Q96QD8 whole entry, looked up): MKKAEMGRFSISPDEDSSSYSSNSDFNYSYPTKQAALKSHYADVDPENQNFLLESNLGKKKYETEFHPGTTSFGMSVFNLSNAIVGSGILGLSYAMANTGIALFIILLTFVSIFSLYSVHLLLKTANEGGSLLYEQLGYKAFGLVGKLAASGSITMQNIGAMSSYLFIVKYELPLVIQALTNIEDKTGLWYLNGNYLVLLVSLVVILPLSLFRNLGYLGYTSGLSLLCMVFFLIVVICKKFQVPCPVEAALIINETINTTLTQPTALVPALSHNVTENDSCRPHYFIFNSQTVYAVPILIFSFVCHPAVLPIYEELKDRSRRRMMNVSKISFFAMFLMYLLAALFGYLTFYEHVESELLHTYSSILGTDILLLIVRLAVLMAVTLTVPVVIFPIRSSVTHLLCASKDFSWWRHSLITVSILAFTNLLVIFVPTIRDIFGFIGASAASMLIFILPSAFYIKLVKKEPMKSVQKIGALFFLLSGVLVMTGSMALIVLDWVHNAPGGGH
Sequence of UniProt Q56A73 (Q56A73 whole entry, looked up): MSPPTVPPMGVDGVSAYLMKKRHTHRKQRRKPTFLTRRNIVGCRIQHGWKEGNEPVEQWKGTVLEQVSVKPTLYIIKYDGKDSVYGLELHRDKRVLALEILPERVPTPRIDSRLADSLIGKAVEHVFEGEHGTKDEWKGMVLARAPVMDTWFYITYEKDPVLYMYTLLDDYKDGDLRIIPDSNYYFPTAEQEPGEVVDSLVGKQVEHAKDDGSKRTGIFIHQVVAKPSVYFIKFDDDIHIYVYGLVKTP
Sequence of UniProt P30626 (P30626 whole entry, looked up): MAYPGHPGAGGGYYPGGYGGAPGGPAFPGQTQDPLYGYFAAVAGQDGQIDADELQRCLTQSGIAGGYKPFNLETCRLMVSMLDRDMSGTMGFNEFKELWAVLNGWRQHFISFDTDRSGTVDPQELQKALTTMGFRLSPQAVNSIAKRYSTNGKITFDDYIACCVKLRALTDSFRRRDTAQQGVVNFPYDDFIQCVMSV
Sequence of UniProt P62318 (P62318 whole entry, looked up): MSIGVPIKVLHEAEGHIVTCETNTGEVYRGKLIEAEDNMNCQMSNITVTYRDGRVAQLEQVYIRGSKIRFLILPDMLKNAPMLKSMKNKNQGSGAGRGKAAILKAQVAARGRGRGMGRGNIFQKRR
Sequence of UniProt Q9Y6J9 (Q9Y6J9 whole entry, looked up): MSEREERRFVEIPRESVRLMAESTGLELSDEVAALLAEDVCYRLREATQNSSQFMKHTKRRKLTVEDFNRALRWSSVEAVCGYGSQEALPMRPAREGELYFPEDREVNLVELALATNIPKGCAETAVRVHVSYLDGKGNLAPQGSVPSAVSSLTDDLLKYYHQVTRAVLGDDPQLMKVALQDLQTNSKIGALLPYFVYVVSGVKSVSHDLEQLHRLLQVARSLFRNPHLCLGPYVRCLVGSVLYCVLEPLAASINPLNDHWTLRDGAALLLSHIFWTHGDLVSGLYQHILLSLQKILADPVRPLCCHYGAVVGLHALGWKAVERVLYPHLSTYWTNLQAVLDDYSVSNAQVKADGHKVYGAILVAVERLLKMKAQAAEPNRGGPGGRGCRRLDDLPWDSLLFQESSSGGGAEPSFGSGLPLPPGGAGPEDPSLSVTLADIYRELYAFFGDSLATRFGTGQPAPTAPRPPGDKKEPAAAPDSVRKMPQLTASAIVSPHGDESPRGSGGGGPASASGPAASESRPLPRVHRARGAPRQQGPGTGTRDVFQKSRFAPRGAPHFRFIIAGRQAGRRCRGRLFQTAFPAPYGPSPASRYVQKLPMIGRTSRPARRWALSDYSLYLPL
Sequence of UniProt Q92609 (Q92609 whole entry, looked up): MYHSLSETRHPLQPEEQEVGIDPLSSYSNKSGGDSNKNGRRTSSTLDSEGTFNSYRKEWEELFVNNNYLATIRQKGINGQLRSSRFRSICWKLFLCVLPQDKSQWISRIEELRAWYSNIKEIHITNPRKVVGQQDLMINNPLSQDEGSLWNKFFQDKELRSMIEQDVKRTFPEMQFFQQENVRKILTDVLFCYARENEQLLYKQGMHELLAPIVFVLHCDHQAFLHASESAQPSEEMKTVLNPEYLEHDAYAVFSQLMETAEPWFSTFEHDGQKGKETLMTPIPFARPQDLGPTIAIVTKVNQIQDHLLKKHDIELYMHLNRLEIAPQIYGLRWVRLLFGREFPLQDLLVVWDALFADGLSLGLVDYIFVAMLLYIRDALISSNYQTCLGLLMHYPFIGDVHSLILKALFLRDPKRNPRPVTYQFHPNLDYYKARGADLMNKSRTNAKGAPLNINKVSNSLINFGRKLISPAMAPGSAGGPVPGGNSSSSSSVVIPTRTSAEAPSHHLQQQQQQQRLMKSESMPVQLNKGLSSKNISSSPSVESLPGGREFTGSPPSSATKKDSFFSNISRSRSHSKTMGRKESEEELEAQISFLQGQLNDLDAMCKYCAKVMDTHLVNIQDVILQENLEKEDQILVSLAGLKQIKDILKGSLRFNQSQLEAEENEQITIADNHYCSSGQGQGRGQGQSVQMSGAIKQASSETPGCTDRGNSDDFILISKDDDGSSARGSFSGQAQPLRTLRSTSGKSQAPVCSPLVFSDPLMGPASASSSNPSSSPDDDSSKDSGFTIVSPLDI
Sequence of UniProt P08240 (P08240 whole entry, looked up): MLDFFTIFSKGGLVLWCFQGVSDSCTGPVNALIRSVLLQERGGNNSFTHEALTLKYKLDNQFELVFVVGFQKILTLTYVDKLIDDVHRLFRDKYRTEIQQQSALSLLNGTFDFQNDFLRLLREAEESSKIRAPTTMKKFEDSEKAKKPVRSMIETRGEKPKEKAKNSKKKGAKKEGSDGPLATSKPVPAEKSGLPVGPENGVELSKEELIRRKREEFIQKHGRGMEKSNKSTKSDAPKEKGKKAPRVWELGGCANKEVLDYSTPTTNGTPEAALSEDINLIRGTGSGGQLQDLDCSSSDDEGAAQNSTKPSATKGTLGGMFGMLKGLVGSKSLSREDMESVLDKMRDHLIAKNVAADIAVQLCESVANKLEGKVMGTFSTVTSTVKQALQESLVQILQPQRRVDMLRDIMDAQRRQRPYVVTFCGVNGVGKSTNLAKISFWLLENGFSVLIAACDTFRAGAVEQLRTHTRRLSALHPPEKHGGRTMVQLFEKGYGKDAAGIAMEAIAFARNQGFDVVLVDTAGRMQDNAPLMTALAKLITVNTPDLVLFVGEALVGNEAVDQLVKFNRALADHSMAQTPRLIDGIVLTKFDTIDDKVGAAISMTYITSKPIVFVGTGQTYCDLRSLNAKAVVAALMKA
Sequence of UniProt Q9Y4R8 (Q9Y4R8 whole entry, looked up): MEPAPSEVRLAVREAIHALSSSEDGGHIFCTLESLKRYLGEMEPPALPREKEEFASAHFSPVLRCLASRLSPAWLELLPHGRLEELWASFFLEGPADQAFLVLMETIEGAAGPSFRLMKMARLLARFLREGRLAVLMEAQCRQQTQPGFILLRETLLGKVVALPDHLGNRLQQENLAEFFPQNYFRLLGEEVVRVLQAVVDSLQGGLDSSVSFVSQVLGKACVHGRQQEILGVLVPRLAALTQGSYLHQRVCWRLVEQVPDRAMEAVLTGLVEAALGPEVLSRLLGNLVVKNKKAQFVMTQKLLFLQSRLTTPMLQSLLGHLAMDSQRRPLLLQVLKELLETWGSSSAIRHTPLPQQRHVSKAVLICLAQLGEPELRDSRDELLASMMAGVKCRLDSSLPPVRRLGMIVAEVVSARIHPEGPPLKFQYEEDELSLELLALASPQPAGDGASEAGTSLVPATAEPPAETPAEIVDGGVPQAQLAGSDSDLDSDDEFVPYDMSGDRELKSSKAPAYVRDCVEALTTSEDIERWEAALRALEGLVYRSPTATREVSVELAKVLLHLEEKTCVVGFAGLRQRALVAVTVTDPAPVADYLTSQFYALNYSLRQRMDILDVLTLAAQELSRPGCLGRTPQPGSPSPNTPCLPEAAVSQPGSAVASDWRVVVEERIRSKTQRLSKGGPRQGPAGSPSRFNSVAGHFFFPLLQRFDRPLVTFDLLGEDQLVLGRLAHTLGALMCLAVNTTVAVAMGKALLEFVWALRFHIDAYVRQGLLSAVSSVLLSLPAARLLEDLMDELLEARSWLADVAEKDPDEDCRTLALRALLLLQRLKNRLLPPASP
Sequence of UniProt Q9BZJ4 (Q9BZJ4 whole entry, looked up): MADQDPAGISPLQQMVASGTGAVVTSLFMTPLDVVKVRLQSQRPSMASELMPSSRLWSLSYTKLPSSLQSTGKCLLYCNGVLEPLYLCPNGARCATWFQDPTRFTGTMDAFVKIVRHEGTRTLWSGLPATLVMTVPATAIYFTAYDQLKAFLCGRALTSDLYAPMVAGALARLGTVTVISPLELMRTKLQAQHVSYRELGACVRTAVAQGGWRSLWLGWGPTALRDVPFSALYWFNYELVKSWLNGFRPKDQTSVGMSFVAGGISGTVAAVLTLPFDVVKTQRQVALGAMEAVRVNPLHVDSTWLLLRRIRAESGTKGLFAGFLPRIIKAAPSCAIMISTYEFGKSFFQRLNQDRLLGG
Sequence of UniProt Q9Y6I9 (Q9Y6I9 whole entry, looked up): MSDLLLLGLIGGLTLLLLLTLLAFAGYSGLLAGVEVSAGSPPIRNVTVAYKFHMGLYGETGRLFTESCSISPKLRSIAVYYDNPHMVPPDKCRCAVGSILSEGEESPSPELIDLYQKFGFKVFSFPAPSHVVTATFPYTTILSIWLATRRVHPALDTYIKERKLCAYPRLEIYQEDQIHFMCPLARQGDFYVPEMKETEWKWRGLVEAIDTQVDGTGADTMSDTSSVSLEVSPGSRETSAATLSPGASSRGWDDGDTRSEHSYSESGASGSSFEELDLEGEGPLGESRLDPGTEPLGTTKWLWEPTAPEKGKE
Sequence of UniProt Q8WVK2 (Q8WVK2 whole entry, looked up): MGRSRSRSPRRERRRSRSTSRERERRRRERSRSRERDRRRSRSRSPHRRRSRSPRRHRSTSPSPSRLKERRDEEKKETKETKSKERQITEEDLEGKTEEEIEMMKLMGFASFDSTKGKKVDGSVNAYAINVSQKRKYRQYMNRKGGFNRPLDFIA

Row | Target | log2 fold change (erlotinib) | log2 fold change [1] | log2 fold change [2] | log2 fold change [3] | log2 fold change [4] | log2 fold change [5] | log2 fold change [6] | log2 fold change [7] | log2 fold change [8] | log2 fold change [9] | log2 fold change (IRAK-1-4 Inhibitor I) | log2 fold change (ibrutinib) | log2 fold change [10] | log2 fold change (ralimetinib) | log2 fold change [11] | log2 fold change [12] | log2 fold change [13] | log2 fold change (pinometostat) | log2 fold change [14] | log2 fold change [15]
1 | SLC25A4 (UniProt P12235) | 0.007 | -0.016 | 0.035 | -0.009 | -0.004 | 0.042 | 0.045 | -0.076 | -0.019 | 0.021 | 0.032 | 0.068 | 0.016 | -0.007 | 0.009 | 0.089 | 0.004 | -0.02 | -0.031 | -0.013
2 | TELO2 (UniProt Q9Y4R8) | 0.043 | 0.102 | -0.185 | -0.031 | -0.039 | 0.019 | -0.037 | 0.053 | 0.046 | -0.076 | -0.126 | -0.044 | 0.008 | 0.103 | 0 | -0.375 | 0.049 | 0.204 | -0.015 | 0.125
3 | TEX264 (UniProt Q9Y6I9) | 0.099 | 0.024 | 0.034 | 0.769 (active) | 0.325 | 0 | 0.203 | 0.349 | 0.033 | 0 | -0.011 | -0.049 | -0.022 | 0 | 0.19 | -0.148 | -0.035 | -0.005 | -0.155 | 0.091
4 | SNRPD3 (UniProt P62318) | -0.019 | -0.02 | -0.04 | -0.038 | 0.012 | 0.079 | -0.113 | -0.076 | 0.068 | -0.012 | 0.002 | -0.006 | 0.067 | -0.022 | 0.208 | 0.162 | 0.017 | 0.027 | -0.008 | 0.022
5 | SYNE1 (UniProt Q8NF91) | 0.155 | -0.499 (active) | 0.07 | -0.132 | 0.132 | -0.02 | 0.058 | 0 | -0.038 | 0.172 | 0.062 | -0.015 | -0.398 | 0.127 | -0.212 | 0.097 | 0.064 | 0.002 | -0.031 | 0.075
6 | THRAP3 (UniProt Q9Y2W1) | 0.081 | 0.023 | -0.071 | 0.067 | -0.094 | -0.002 | -0.097 | -0.171 | 0.038 | -0.09 | -0.116 | 0.01 | -0.581 (active) | -0.026 | -0.032 | -0.12 | 0.075 | 0.057 | 0.066 | -0.018
7 | TBC1D5 isoform 2 (UniProt Q92609) | 0.019 | 0.111 | -0.03 | -0.041 | 0.044 | 0.032 | -0.049 | 0.027 | -0.003 | -0.078 | -0.022 | -0.01 | -0.009 | 0.023 | -0.179 | -0.325 (active) | 0.076 | 0.003 | 0.01 | 0.02
8 | SUPT16H (UniProt Q9Y5B9) | 0.177 | 0.25 | 0.091 | -0.012 | 0.155 | 0 | 0.064 | 0.098 | -0.098 | -0.011 | -0.155 | -0.139 | -0.259 | -0.059 | -0.174 | -0.26 | 0.083 | 0.044 | -0.015 | -1.34 (active)
9 | SLC25A39 (UniProt Q9BZJ4) | -0.072 | -0.217 | 0.038 | 0.062 | 0.193 | 0.118 | -0.042 | -0.046 | -0.186 | 0.112 | 0.037 | 0.032 | 0.068 | -0.035 | -0.112 | -0.673 (active) | 0.035 | 0.294 | -0.129 | -0.11
10 | SLC25A42 (UniProt Q86VD7) | 0.08 | 0.01 | 0.089 | 0.01 | -0.032 | -0.026 | 0.079 | -0.137 | -0.086 | 0.066 | 0.034 | 0.045 | -0.002 | 0.041 | 0.015 | 0.014 | -0.037 | -0.027 | -0.045 | 0.077
11 | SNRPB2 (UniProt P08579) | -0.032 | -0.056 | -0.01 | -0.019 | -0.034 | 0.042 | -0.054 | -0.015 | 0.057 | -0.026 | 0.067 | 0.074 | 0.089 | -0.015 | 0.037 | 0.213 (active) | 0.037 | 0 | -0.012 | 0.036
12 | SYMPK (UniProt Q92797) | -0.005 | 0.179 | 0.005 | -0.114 | 0.189 | 0.033 | 0.093 | -0.065 | -0.101 | 0.04 | -0.029 | -0.087 | -0.057 | 0.099 | -0.296 | -0.026 | -0.061 | -0.115 | 0.078 | -0.033
13 | SRI (UniProt P30626) | -0.042 | 0.113 | 0.322 | 0.025 | 0.09 | 0.121 | 0.185 | 0.016 | -0.037 | -0.041 | -0.017 | -0.032 | -0.014 | -0.039 | -0.108 | 0.026 | -0.048 | -0.036 | 0.069 | 0.201
14 | SRPRA (UniProt P08240) | -0.01 | 0.061 | 0.073 | 0.007 | 0.054 | -0.048 | 0.063 | 0.003 | 0.001 | 0.006 | -0.024 | 0.015 | -0.028 | -0.002 | -0.058 | 0.021 | -0.006 | -0.001 | -0.033 | 0.269 (active)
15 | SNRNP27 (UniProt Q8WVK2) | 0.026 | -0.021 | 0.052 | 0.015 | 0.015 | 0.045 | -0.165 | -0.027 | 0.061 | 0.035 | 0.033 | 0.002 | -0.03 | -0.118 | 0.018 | 0.035 | 0.054 | -0.04 | 0.082 | -0.043
16 | SLC38A2 (UniProt Q96QD8) | -0.093 | 0.075 | 0.01 | 0.003 | -0.039 | 0.093 | 0.055 | 0 | -0.009 | 0.048 | 0.018 | 0.022 | -0.057 | -0.097 | -0.12 | -0.28 (active) | 0.102 | -0.053 | 0.019 | 0.01
17 | SNX15 (UniProt Q9NRS6) | – | 0.062 | – | – | -0.088 | -0.006 | 0 | -0.065 | -0.166 | -0.072 | -0.031 | -0.112 | -0.111 | -0.051 | – | – | 0.021 | -0.069 | -0.099 | -0.016
18 | TBP (UniProt P20226) | – | -0.016 | 0.027 | – | 0.073 | 0.041 | 0.012 | -0.058 | 0.018 | 0.157 | 0.018 | -0.029 | 0.091 | -0.016 | 0.036 | – | -0.002 | -0.019 | -0.046 | 0.528 (active)
19 | TM7SF3 (UniProt Q9NS93) | -0.073 | 0.053 | – | 0.03 | -0.101 | 0.034 | 0.02 | 0.061 | 0.001 | 0.123 | -0.06 | 0.014 | 0.055 | -0.068 | – | -0.485 (active) | 0.01 | -0.036 | 0.016 | 0.057
20 | SP2 (UniProt Q02086) | – | 0 | – | – | 0.229 | – | – | 0.095 | – | – | -0.126 | – | -0.472 | – | – | – | – | 0.212 | – | –
21 | TDP1 (UniProt Q9NUW8) | 0.141 | – | – | – | – | – | – | – | – | – | – | – | – | – | – | 0.156 | – | – | – | –
22 | TGFBR1 isoform 2 (UniProt P36897) | -0.012 | 0.084 | – | -0.051 | -0.072 | 0.043 | 0.161 | 0.004 | -0.019 | 0.047 | -0.004 | 0.006 | 0.329 (active) | 0.072 | -0.043 | 0.025 | 0.049 | -0.047 | -0.022 | 0.019
23 | SPIN4 (UniProt Q56A73) | -0.125 | – | – | 0.116 | – | – | – | – | – | – | 0.07 | – | – | – | – | -0.079 | – | 0.051 | – | –
24 | TAF6L (UniProt Q9Y6J9) | 0.042 | 0.08 | – | -0.132 | 0.009 | – | -0.051 | 0.088 | -0.069 | -0.197 | – | – | 0.054 | -0.092 | – | 0.023 | 0.122 | – | 0.118 | -0.03
